# Values joined by “and” are separate entries in the source; they are usually repeats but may differ in a detail not shown here. Identical values can stand only once. Records with an inconclusive call do not appear. More than one record can exist for a structure, and the calls need not agree. Active and inactive are the calls of the source. Rule for the calls, unless noted: active = hit-call score of the fitted dose curve at least 0.9, where 1 is the maximum; inconclusive = response in the unintended direction; inactive = score below 0.9.
# Assays:
# [1] = Tanguay_ZF_120hpf_SWIM_legacy: (Legacy) Oregon State University Tanguay Lab 120 Hour Post-fertilization zebrafish Assay for Swim Bladder Malformation (AID 2283654);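 note: swim bladder malformation in each larva scored yes or no under brightfield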
# Method in brief: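 Static waterborne exposure of single dechorionated Tropical 5D zebrafish embryos, 6–120 hpf, 28C, 0.64% DMSO final. Read-out: swim bladder malformation, present/absent, relative to DMSO negative control; trimethyltin chloride 5uM served as positive control.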
# [2] = Tanguay_ZF_120hpf_TRUN_legacy: (Legacy) Oregon State University Tanguay Lab 120 Hour Post-fertilization zebrafish Assay for Truncated Body (AID 2283655)
# Method in brief: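 Binary presence/absence of truncated body is recorded at 120 hpf by brightfield, with non-mortality endpoints skipped after death. Exposure is static from 6 hpf in sealed dark plates at 28C, using dechorionated wild-type zebrafish, 0.64% DMSO.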
# [3] = Tanguay_ZF_120hpf_NC_legacy: (Legacy) Oregon State University Tanguay Lab 120 Hour Post-fertilization zebrafish Assay for Notochord and Tail Malformation (AID 2283656)
# Method in brief: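 Binary scoring of notochord distortion by brightfield microscopy; embryos dying were not scored. Wild-type Tropical 5D embryos, chorion removed, exposed singly and statically from 6 to 120 hpf, 28C, sealed, 0.64% DMSO.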
# [4] = tested on: Thyroperoxidase (TPO), gene 54314; assay: CCTE_Simmons_AUR_rTPO: CCTE's Amplex UltraRed Assay for Thyroperoxidase (TPO) Inhibition, Simmons Lab (AID 2283662);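 for AC50: potency for loss of signal meaning inhibition of peroxidase activity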
# Method in brief: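 Cell-free peroxidase activity assay using rat thyroid gland microsomes with excess H2O2 (300 uM) and 25 uM Amplex UltraRed. Compounds tested from 5 nM to 87.5 uM; fluorescence measured after 30 min at 37C, analysed relative to DMSO baseline.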
# [5] = CCTE_Simmons_CellTiterGLO_HEK293T: Viability Assessment in CCTE's Assays for Thyroperoxidase (TPO) Inhibition, Simmons Lab (AID 2283665);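 for AC50: cells exposed to compound for 24 h before readout; actives reduce ATP signal below DMSO vehicle meaning cytotoxicity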
# Method in brief: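 Luciferase-coupled ATP content after 24 h exposure gives viability; 8-point series from 5 nM to 87.5 uM final in 0.5% DMSO. Human HEK293T cells, 1% FBS medium, three biological replicates, dichlone positive control.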
# [6] = Tanguay_ZF_120hpf_TR_legacy: (Legacy) Oregon State University Tanguay Lab 120 Hour Post-fertilization zebrafish Assay for Touch Response (AID 2283667)
# Method in brief: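 Readout is presence or absence of touch response in 120 hpf zebrafish larvae, assessed by brightfield observation after continuous static exposure at 28C. Final vehicle was 0.64% (vol/vol) DMSO.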
# [7] = Tanguay_ZF_120hpf_ActivityScore_legacy: (Legacy) Oregon State University Tanguay Lab 120 Hour Post-fertilization zebrafish Assay Score for Activity (AID 2283742);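 for AC50: dechorionated Tropical 5D wild-type zebrafish embryos held singly per well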
# Method in brief: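 In this whole-embryo screen, dechorionated zebrafish were exposed from 6 hpf until 120 hpf at 28C under a 0.64% DMSO vehicle. Developmental malformations and death were recorded by brightfield microscopy as binary endpoints.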
# [8] = read-out: solute carrier (SLC22A6), SLC22A6 (gene 9356); assay: LTEA_HepaRG_SLC22A6: Life Technologies and Expression Analysis (LTEA) Assay for solute carrier (SLC22A6) using HepaRG (AID 2283653; active = hit-call score of the fitted dose curve at least 0.9, where 1 is the maximum; inactive = score below 0.9); conditions: mRNA level, 48 h; actives raise or lower the signal
# Method in brief: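 SLC22A6 transcript was measured by TaqMan qRT-PCR, normalized to three housekeeping genes, after 48 h duplicate exposure of HepaRG cells (100 uM top, half-log steps, 0.5% DMSO); bidirectional fit against vehicle.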
# [9] = read-out: solute carrier (SLC10A1), SLC10A1 (gene 6554); assay: LTEA_HepaRG_SLC10A1: Life Technologies and Expression Analysis (LTEA) Assay for solute carrier (SLC10A1) using HepaRG (AID 2283657; active = hit-call score of the fitted dose curve at least 0.9, where 1 is the maximum; inactive = score below 0.9); conditions: mRNA level, 48 h; actives raise or lower the signal
# Method in brief: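 Cryopreserved HepaRG cells are thawed, plated and cultured 48 h; medium is then switched to serum-free induction medium and chemicals added (8 points, max 100 uM, 0.5% DMSO). After 48 h, RNA is isolated and SLC10A1 quantified by qRT-PCR.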
# [10] = read-out: matrix metalloproteinase-1 (MMP1), MMP1 (gene 4312); assay: LTEA_HepaRG_MMP1: Life Technologies and Expression Analysis (LTEA) Assay for matrix metalloproteinase-1 (MMP1) using HepaRG (AID 2283658; active = hit-call score of the fitted dose curve at least 0.9, where 1 is the maximum; inactive = score below 0.9); conditions: mRNA level, 48 h; actives raise or lower the signal
# Method in brief: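 qRT-PCR (TaqMan, Fluidigm arrays) of MMP1 transcript, normalized against three housekeeping genes and fitted in both directions relative to 0.5% DMSO vehicle. Human HepaRG cultures received duplicate 48 h exposures across 8 points, highest 100 uM with half-log steps.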
# [11] = read-out: Cytochrome P450 (CYP24A1_1), CYP24A1 (gene 1591); assay: LTEA_HepaRG_CYP24A1_1: Life Technologies and Expression Analysis (LTEA) Assay for Cytochrome P450 (CYP24A1_1) using HepaRG (AID 2283671; active = hit-call score of the fitted dose curve at least 0.9, where 1 is the maximum; inactive = score below 0.9); conditions: mRNA level, 48 h; actives raise or lower the signal
# Method in brief: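 Cultures of human HepaRG were treated in duplicate for 48 h (0.5% DMSO vehicle, highest dose 100 uM). CYP24A1 mRNA by qRT-PCR, normalized to ACTB, GAPDH, POLR2A.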
# [12] = STM_H9_OrnithineISnorm_perc: Stemina devTOX quickPredict H9 human embryonic stem cell (hESC)-based Assay for Ornithine (ORN) Metabolite Biomarker, Normalized (AID 2283712; active = hit-call score of the fitted dose curve at least 0.9, where 1 is the maximum; inactive = score below 0.9;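 note: ornithine released into spent medium during last day measured by mass spectrometry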)
# Method in brief: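 Ornithine in spent medium from the last 24 h of a 72 h exposure, deproteinised and quantified by UPLC-HRMS against an isotope-labelled internal standard, expressed relative to 0.1% DMSO. Pluripotent H9 cells; compound refreshed every 24 h.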
# [13] = STM_H9_CystineISnorm_perc: Stemina devTOX quickPredict H9 human embryonic stem cell (hESC)-based Assay for Cystine (CYSS) Metabolite Biomarker, Normalized (AID 2283713; active = hit-call score of the fitted dose curve at least 0.9, where 1 is the maximum; inactive = score below 0.9)
# Method in brief: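 Cystine in spent media from the last 24 h of a 72 h H9 hESC exposure (daily re-dosing), measured by UPLC-HRMS. Values normalized to isotopic internal standard, then to 0.1% DMSO; viability via CellTiter-Fluor.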
# [14] = STM_H9_OrnCyssISnorm_ratio: Stemina devTOX quickPredict H9 human embryonic stem cell (hESC)-based Assay for Ornithine (ORN):Cystine (CYSS) Ratio (AID 2283714)
# Method in brief: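 H9 hESC, 72h, q24h re-dose; last-day media → acetonitrile deproteinization → UPLC-HRMS. ORN:CYSS ratio from isotope-normalized EIC areas, vs 0.1% DMSO; MTX references on each plate.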
# [15] = CEETOX_H295R_MTT_cell_viability: Viability Assessment in the CeeTox HT-H295R MTT Assay (AID 2283718; active = hit-call score of the fitted dose curve at least 0.9, where 1 is the maximum; inactive = score below 0.9)
# Method in brief: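 H295R cells prestimulated 48 h with 10 uM forskolin, then exposed 48 h to test chemical (0.1% DMSO final). Viability by MTT (0.5 mg/ml, 4 h, 37 C), absorbance 570/650 nm; percent change versus DMSO, bidirectional fit.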
# [16] = CCTE_Padilla_ZF_144hpf_TERATOSCORE: (Legacy) CCTE's 144 Hour Post-fertilization zebrafish Assay Teratoscore, Padilla Lab (AID 2283679; active = hit-call score of the fitted dose curve at least 0.9, where 1 is the maximum; inactive = score below 0.9)
# Method in brief: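 Larvae scored by eye at 144 hpf for death, hatching and malformations after a day in clean Hanks'. Before that, daily-renewed exposure at 80 uM (0.4% DMSO, 26C) from roughly 6-8 hpf through 5 dpf, 4 embryos per chemical.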
# [17] = tested on: Thyroperoxidase (TPO), gene 445522; assay: CCTE_Simmons_GUA_TPO: CCTE's Guaiacol Assay for Thyroperoxidase (TPO) Inhibition, Simmons Lab (AID 2283750)
# Method in brief: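 Porcine thyroid microsomes (25 ug) in 200mM potassium phosphate, preincubated 30 s at 37C with compound (8 concentrations, 5 nM–87.5 uM) and 35mM guaiacol; 1mM H2O2 starts reaction. Absorbance change at 450nm over first 80 s; loss of signal versus DMSO, three replicates.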
# [18] = ArunA_CellTiter_hNC: Viability Assessment in the ArunA Biomedical's Oris Neural Crest (hNC) Cell Migration Assay (AID 2283752)
# Method in brief: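 After a 72 h chemical exposure, viability of hNC cells is read with CellTiter Aqueous One and fitted as signal loss relative to DMSO. Cells were seeded at 60,000/well on Matrigel and cultured 16 h at 37 C beforehand.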
# [19] = ArunA_CellTiter_hNP: Viability Assessment in the ArunA Biomedical's Oris Neural Crest (hNC) Cell Migration Assay (AID 2283753)
# Method in brief: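 Viability read with CellTiter 96 Aqueous One after 72 h chemical exposure of human hNP1 neuroprogenitors, which were plated on Matrigel in LIF/bFGF medium 16 h beforehand. Endpoint fitted in positive direction relative to DMSO.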
smiles,measurement,setting,value
Oc1ccccc1,outcome,[1],inactive
same,outcome,[2],inactive
same,outcome,[3],inactive
same,AC50,[4],23.6 µM (active)
same,outcome,[4],inactive
same,outcome,[5],inactive
same,outcome,[6],inactive
same,outcome,[7],inactive
Cc1occc1C(=O)Nc1ccc(C(=O)N2CCC(F)(F)/C(=C\C(=O)N3CCC(N4CCCCC4)CC3)c3ccccc32)cc1,outcome,[8],inactive
same,outcome,[2],inactive
same,outcome,[3],inactive
same,AC50,[9],41.9 µM (active)
same,outcome,[10],inactive
same,outcome,[6],inactive
same,outcome,[11],inactive
same,outcome,[7],inactive
CCCCCCCCCC(=O)O,outcome,[1],inactive
same,outcome,[2],inactive
same,outcome,[3],inactive
same,outcome,[6],inactive
same,outcome,[7],inactive
CCCCOC(=O)c1ccc(O)cc1,AC50,[1],46 µM (active)
same,AC50,[2],21 µM (active)
same,outcome,[3],inactive
same,AC50,[6],49.3 µM (active)
same,AC50,[12],42.3 µM (active)
same,outcome,[13],inactive
same,outcome,[14],inactive
same,outcome,[15],inactive
same,AC50,[7],41 µM (active)
CCCCCCCC[Si](OCC)(OCC)OCC,outcome,[1],inactive
same,outcome,[2],inactive
same,outcome,[3],inactive
same,outcome,[6],inactive
same,outcome,[15],inactive
same,outcome,[7],inactive
O=C(O)Cn1c(=O)n(Cc2ccc(Br)cc2F)c(=O)c2ccc(Cl)cc21,outcome,[1],inactive
same,outcome,[2],inactive
same,outcome,[3],inactive
same,outcome,[6],inactive
same,outcome,[15],inactive
same,outcome,[7],inactive
CCCCCc1ccc(N)cc1,outcome,[1],inactive
same,outcome,[2],inactive
same,outcome,[3],inactive
same,AC50,[4],0.0637 µM (active)
same,AC50,[5],26.7 µM (active)
same,outcome,[6],inactive
same,outcome,[15],inactive
same,outcome,[7],inactive
CCCCCCCCCCCCO,outcome,[8],inactive
same,outcome,[1],inactive
same,outcome,[2],inactive
same,outcome,[3],inactive
same,outcome,[9],inactive
same,outcome,[10],inactive
same,outcome,[6],inactive
same,outcome,[11],inactive
same,outcome,[7],inactive
CCCCCCCCCCCC[N+](C)(C)C,outcome,[1],inactive
same,outcome,[2],inactive
same,outcome,[3],inactive
same,outcome,[6],inactive
same,AC50,[12],7.79 µM (active)
same,AC50,[13],1.6 µM (active)
same,AC50,[14],4.73 µM (active)
same,outcome,[15],inactive
same,outcome,[7],inactive
Cc1ccc(C(C)C)cc1,outcome,[1],inactive
same,outcome,[2],inactive
same,outcome,[3],inactive
same,outcome,[6],inactive
same,outcome,[7],inactive
OCCO,outcome,[1],inactive
same,outcome,[2],inactive
same,outcome,[3],inactive
same,outcome,[6],inactive
same,outcome,[12],inactive
same,outcome,[13],inactive
same,outcome,[14],inactive
same,outcome,[7],inactive
CCO[Si](CCCNC(N)=O)(OCC)OCC,outcome,[1],inactive
same,outcome,[2],inactive
same,outcome,[3],inactive
same,outcome,[6],inactive
same,outcome,[7],inactive
O=CCCCC=O,outcome,[1],inactive
same,outcome,[2],inactive
same,outcome,[3],inactive
same,outcome,[6],inactive
same,outcome,[7],inactive
CC[C@H](NC(=O)c1cc(F)ccc1NS(=O)(=O)c1cccc2cccnc12)c1ccccc1,outcome,[1],inactive
same,outcome,[2],inactive
same,outcome,[3],inactive
same,outcome,[6],inactive
same,outcome,[12],inactive
same,outcome,[13],inactive
same,outcome,[7],inactive
O=C(O)Cc1cc(I)c(Oc2ccc(O)c(I)c2)c(I)c1,outcome,[1],inactive
same,outcome,[2],inactive
same,outcome,[3],inactive
same,AC50,[4],0.32 µM (active)
same,outcome,[5],inactive
same,outcome,[6],inactive
same,AC50,[7],31.3 µM (active)
C[C@]12CC[C@@H]3c4ccc(O)cc4CC[C@H]3[C@@H]1CCC2=O,outcome,[1],inactive
same,outcome,[2],inactive
same,outcome,[3],inactive
same,outcome,[6],inactive
same,outcome,[16],inactive
same,outcome,[15],inactive
same,outcome,[7],inactive
Oc1ccc2ccccc2c1,outcome,[1],inactive
same,AC50,[2],50.2 µM (active)
same,outcome,[3],inactive
same,AC50,[4],3.13 µM (active)
same,outcome,[5],inactive
same,AC50,[6],33.6 µM (active)
same,outcome,[15],inactive
same,AC50,[7],36.6 µM (active)
same,AC50,[17],72.8 µM (active)
CCCCCCCCOC(=O)c1cc(O)c(O)c(O)c1,outcome,[1],inactive
same,outcome,[2],inactive
same,outcome,[3],inactive
same,AC50,[4],0.921 µM (active)
same,AC50,[5],7.69 µM (active)
same,outcome,[6],inactive
same,AC50,[12],2.13 µM (active)
same,AC50,[13],2.47 µM (active)
same,AC50,[14],2.54 µM (active)
same,outcome,[15],inactive
same,AC50,[7],9.16 µM (active)
same,outcome,[18],inactive
same,AC50,[19],6.65 µM (active) and 541 nM (active)
CN1C(=O)CC[C@H]1c1cccnc1,outcome,[1],inactive
same,outcome,[2],inactive
same,outcome,[3],inactive
same,outcome,[6],inactive
same,outcome,[12],inactive
same,outcome,[13],inactive
same,outcome,[14],inactive
same,outcome,[7],inactive
